In all, about 5,500 compounds went through this assay and about 2,000 (36%) were called active. Inconclusive results (about 18%) are left out. Cut-off read from the data, not from the text of the source: active = normalized growth mostly below about 0.91 (no sharp cut-off); inconclusive = no clear call, values can overlap the other calls; inactive = mostly above about 0.92. This is one part of the list.
Assay: chemical genetic growth profiling, strain panel (AID 1159580);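 note: tested at 20 µM; growth read once vehicle control cultures reached saturation at 30 °C; 1 = growth at the plate median or of vehicle wells; lower values mean less growth of the strain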
Conditions: S. cerevisiae deletion strains, growth OD

Measured: normalized growth

C=Cc1c2[nH]c(c1C)Cc1[nH]c(c(C)c1C=C)C=C1N=C(C=c3[nH]c(c(C)c3CCC(=O)O)=C2)C(CCC(=O)O)=C1C
inactive: locus YAL013W, strain DEP1, stronger effect = lower value 0.99 | locus YAL040C, strain CLN3, stronger effect = lower value 0.989 | locus YCL061C, strain MRC1 (second series), stronger effect = lower value 1.01 | locus YDR363W, strain ESC2, stronger effect = lower value 1.05 | locus YER002W, strain NOP16, stronger effect = lower value 0.987 | locus YGR078C, strain PAC10, stronger effect = lower value 1.01 | locus YJR075W, strain HOC1, stronger effect = lower value 1.01 | locus YMR307W, strain GAS1, stronger effect = lower value 1.01 | locus YNL153C, strain GIM3, stronger effect = lower value 0.799 | locus YNL175C, strain NOP13, stronger effect = lower value 0.993 | locus YNL197C, strain WHI3, stronger effect = lower value 0.972 | locus YNL224C, strain SQS1, stronger effect = lower value 1.01 | locus YOR083W, strain WHI5 (second series), stronger effect = lower value 1.01

From PubChem BioAssay AID1159580 (chemical genetic matrix, 2015)
